Source: PubChem
ELG1 repair inh: inhibitors of ELG1-dependent DNA repair in HEK293T cells | Potency, µM (series often up to 46.1 µM), for the others: top-dose activity change, negative = inhibition, usual class: inhibitors | AID 504467 | 2.3% of 330,000 active | HEK293T ELG1-luciferase reporter, luminescence, 16 h; DNA damage induced by 5-fluorouridine; further: on the % scale 0 is the no-effect control and ±100 the full control effect; nearly all actives have a fitted effect of over 55% in size
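Step one: seed 2,000 cells per well. Step two: pin-transfer compound or DMSO alongside 5-fluorouridine. Step three: incubate 16 hr, 37 °C, 5% CO2. Step four: add ONE-Glo, wait 30 min, read luminescence.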
ELG1 genotox: induces genotoxicity in HEK293T cells with luciferase-tagged ELG1 | 1.3% of 330,000 active | Potency, µM (top dose mostly 46 µM), for inactives: at the highest dose activity change, positive = activation, hits mostly activators | HEK293T ELG1-luciferase reporter, luminescence, 16 h; further: % of control where 0% means no effect; nearly all actives have a fitted effect of over 60% in size
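Reporter readout depends on ELG1 protein level, which increases with genetic stress. After 16 hr compound exposure at 37 °C, luciferase activity was quantified using ONE-Glo.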
SMN2 splice up: increases expression of the SMN2 splice variant; AID 1458; HEK293 SMN2-luciferase splicing reporter, luminescence, 30-36 h; 2.8% of 210,000 active; Potency, µM (highest dose often 46.1 µM), for inactives: at the top dose activity change, positive = activation, usual class: activators; further: % of control where 0% means no effect; nearly all actives have a fitted effect of over 55% in size
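HEK293 cells carry an SMN2 […]–luciferase reporter in which exon 7 inclusion puts luciferase in frame. Cells were plated 10-12 h before compound addition, then incubated 30-36 h at 37C. ONE-Glo luminescence was read; sodium butyrate at 4.5 mM final served as control.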
NPC1 promoter act: activators of NPC1 promoter; Huh7 NPC1 promoter luciferase reporter, 24 h; Potency, µM (highest dose often 9.22 µM), inactives show at the highest dose activation, hits mostly activators; 2.4% of 320,000 active; AID 485313; further: % of control where 0% means no effect; nearly all actives have a fitted effect of over 60% in size
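Cells: Huh7 expressing luciferase under the NPC1 promoter, 1500/well. Seeded 2 h, compound added, incubated 24 h at 37 °C. Luciferase reagent, 10 min ambient, then luminescence.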
Rab9 prom act: Rab9 promoter activation | Huh7 Rab9 promoter-luciferase reporter, luminescence, 24 h | 2.8% of 320,000 active | Potency, µM (series often up to 9.22 µM), for inactives: top-dose activation, negative = inhibition, actives largely listed as activators; further: % of control where 0% means no effect; nearly all actives have a fitted effect of over 60% in size
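Huh7 cells stably carrying Rab9 promoter–luciferase reporter, plated 1500 cells/well, compound added after 2 h and incubated 24 h at 37 °C; luciferase luminescence then read after 10 min with detection reagent.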
FLuc modulator: firefly luciferase modulation, counter-screen for miR-21 project; 6.9% of 360,000 active; Potency, µM (top dose mostly 57.5 µM), inactives show at the highest dose activity change, negative = inhibition, actives largely listed as inhibitors; P08659; AID 588342; purified FLuc, Km substrates, luminescence inhibition;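 further: plate controls were vehicle for no effect and reference inhibitor for full effect; nearly all actives have a fitted effect of over 55% in size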
Target sequence (P08659 whole entry, looked up): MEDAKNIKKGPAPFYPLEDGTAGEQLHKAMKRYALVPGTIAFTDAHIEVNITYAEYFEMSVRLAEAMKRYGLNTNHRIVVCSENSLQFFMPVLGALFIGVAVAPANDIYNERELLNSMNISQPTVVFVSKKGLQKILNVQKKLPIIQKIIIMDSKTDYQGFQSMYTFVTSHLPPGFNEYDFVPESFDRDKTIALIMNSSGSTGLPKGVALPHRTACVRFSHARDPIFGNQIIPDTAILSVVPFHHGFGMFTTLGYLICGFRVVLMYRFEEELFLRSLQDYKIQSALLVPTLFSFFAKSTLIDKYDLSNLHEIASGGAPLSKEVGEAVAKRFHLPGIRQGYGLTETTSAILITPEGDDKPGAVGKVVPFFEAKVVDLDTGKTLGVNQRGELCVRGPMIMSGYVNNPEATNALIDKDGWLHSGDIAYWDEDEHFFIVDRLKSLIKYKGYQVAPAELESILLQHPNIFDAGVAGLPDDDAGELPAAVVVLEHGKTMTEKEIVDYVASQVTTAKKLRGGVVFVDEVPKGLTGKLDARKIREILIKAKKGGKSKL
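Purified P. pyralis luciferase (10nM final) with 10uM D-luciferin and 10uM ATP (Km levels) in 50mM Tris acetate pH 7.5, 10mM Mg acetate, 0.01% Tween-20, 0.05% BSA; qHTS 6-point titration, ~60 µM downward; luminescence read.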
Starred values were filed as active, the others as inactive; ? = inconclusive; . = not tested or not shown; [ ] = another dose, or the depositor's remark. In the library only some 9.2% were active in any assay of this set; here they are far more common. The call rests on the fitted dose curve; in most records, active means well fitted curve in the direction sought with a large enough effect; inconclusive means small, poorly fitted or top-dose-only effect, or another doubt; inactive means no such curve, though single readings can be large; an effect the other way counts as inactive or inconclusive. Potency means the concentration at half of the fitted maximal effect.

SMILES | ELG1 repair inh | ELG1 genotox | SMN2 splice up | NPC1 promoter act | Rab9 prom act | FLuc modulator
Cc1ccc(-n2[nH]c(C)c(C=NC34CN5CN(CN(C5)C3)C4)c2=O)cc1C | . | . | 12% | . | . | -6%
O=c1cc(-c2cccc(F)c2)[nH]c2ccccc12 | -1% | ? | -27% | -12% | -21% | -26%
COc1cc2[nH]c(=O)n(Cc3ccc(C(=O)N4CCN(c5cc(Cl)ccc5C)CC4)cc3)c(=O)c2cc1OC | . | . | 1% | . | . | -3%
Cc1ccc(N=Cc2ccc(N(C)C)cc2)cc1C | 0% | -1% | -6% | -3% | -2% | 0.95µM*
O=C(COc1ccccc1)Nc1nc2c(s1)CCCC2 | ? | ? | . | ? | ? | 13µM*
O=C(Nc1nc(-c2ccc(F)cc2)cs1)C1CCN(C(=O)c2ccc(F)cc2)CC1 | 18µM* | -9% | . | -17% | -16% | -12%
Cc1c(C(=O)O)cccc1-c1ccc(/C=C2/NC(=O)N(c3ccccc3)C2=O)o1 | ? | 13% | . | ? | 1µM* | 9.5µM*
COc1ccc(Nc2nnc(-c3ccc(C)c(S(=O)(=O)N4CCOCC4)c3)c3ccccc23)cc1 | . | . | -2% | . | . | ?
COC(=O)c1ccccc1NC(=O)NCCc1ccccc1OC | ? | 9% | 13µM* | 3.5µM* | 4µM* | ?
CSc1cccc(NC(=O)c2[nH]c(C)c(C(C)=O)c2C)c1 | ? | 23µM* | . | ? | ? | 17µM*
CCN(C(=O)COC(=O)c1ccc2c(c1)OCO2)c1c(N)n(Cc2ccccc2)c(=O)[nH]c1=O | ? | 2% | . | 3% | -1% | -1%
CCC1CCCCN1C(=O)c1ccc2nc(Cc3ccc(OC)cc3)oc2c1 (stereo not drawn) | ? | ? | . | ? | 3.5µM* | 19µM*
N#C/C(=C\c1c[nH]c2ccccc12)C(N)=O | -22% | -4% | . | 0% | 0% | ?
Cc1cccc(N2CCN(C(=O)CSc3ccc4c(c3)OCCO4)CC2)c1C | 11µM* | -5% | . | 0% | -13% | 1%
COc1ccc(-c2cc(C(=O)NNC(=O)c3csc(N4CCOCC4)n3)c3ccccc3n2)cc1 | ? | -24% | . | -2% | 2% | 12µM*
CCOc1ccc2nc(NC(=O)C3=NNC(=O)CC3)sc2c1 | ? | 14% | ? | 20% | ? | ?
COc1ccccc1C(=O)NC(=S)Nc1ccc(N2CCN(C(=O)c3ccco3)CC2)cc1 | 13µM* | -11% | . | -9% | -19% | -6%
CSc1ccc(CN2CCC(CO)(CCOc3ccccc3)CC2)cc1 | -14% | -6% | . | -4% | -4% | -1%
COc1ccc2ncc3c(-c4ccc(C)c(C)c4)nn(CC(=O)Nc4ccccc4)c3c2c1 | . | . | . | . | . | -3%
CCOc1nc2c(c(=O)n(C)c(=O)n2C)n1Cc1ccccc1Cl | 8.2µM* | -23% | -57% | -4% | -8% | 0%
CCOC(=O)C1(Cc2cccc(OC)c2)CCN(Cc2ccccc2)CC1 | ? | -12% | . | 0% | -1% | 2%
Cc1ccc(C(=O)C(NC(=O)c2ccco2)N2CCOCC2)cc1 (stereo not drawn) | ? | 18µM* | 13µM* | ? | ? | -11%
Cc1ccc(-c2nc3cc(Cl)ccc3o2)cc1 | ? | ? | ? | 17% | 16% | 0.34µM*
CCCCN1CCCc2cc(CN(CCCN3CCOCC3)C(=O)Nc3ccc(CC)cc3)ccc21 | . | . | . | . | . | 7%
Cc1ccc(NC(=O)c2cccnc2)cc1C | ? | ? | . | 28% | ? | ?
SMILES | ELG1 repair inh | ELG1 genotox | SMN2 splice up | NPC1 promoter act | Rab9 prom act | FLuc modulator
COCCn1c(C)cc(C(=O)CSc2nc3ccccc3c(=O)n2Cc2ccco2)c1C | ? | ? | 7.1µM* | 3.2µM* | 1.3µM* | 1.7µM*
COc1cc(OC)cc(N2C(=O)CSC23C(=O)Nc2ccccc23)c1 (stereo not drawn) | . | . | . | . | . | 6%
CC(C)(C)NC(=O)C(=O)N/N=C/c1cccs1 | ? | ? | ? | ? | 1.8µM* | 15µM*
CCOC(=O)C1CCCN(S(=O)(=O)c2cc(OCC(=O)NC3CCCCC3)c(C)cc2Cl)C1 (stereo not drawn) | 21µM* | -8% | -49% | 0% | -6% | 5%
COc1cccc(CNC(=O)c2cc(S(=O)(=O)N3CCOCC3)ccc2N2CCCC2)c1 | -2% | -3% | . | 14% | 1% | -8%
CC(C)(C)N=C1NN=C(c2ccc(Cl)cc2)CS1 | ? | ? | . | 0.79µM* | 0.63µM* | 2.7µM*
O=C(O)c1cccc(NC(=O)c2ccc3c(c2)C(=O)N(CC2CCCO2)C3=O)c1 (stereo not drawn) | -2% | 1% | 4% | 5% | 1% | 0.48µM*
CCOC(=O)c1ccc(NC(=O)c2cn(CCC#N)nc2-c2ccc3c(c2)OCCO3)cc1 | 15µM* | -1% | 10% | -1% | -2% | 4%
COc1ccc(-c2ccnc3nc(N4CCOCC4)nn23)cc1 | -23% | -2% | 13% | -3% | 0% | -3%
O=C(Nc1ccccc1)N1CCN(c2nc(-c3ccccc3)ns2)CC1 | 23µM* | -6% | . | 0% | -5% | -13%
O=C(NCc1ccncc1)C(=O)N/N=C/c1ccc(OCc2ccccc2)cc1 | ? | ? | 4% | -8% | -2% | 2%
O=C(OCc1nc2ccccc2s1)c1cccs1 | . | . | ? | . | . | 2.7µM*
COc1ccc(C(=O)Cc2cc(OC)c(OC)cc2[N+](=O)[O-])cc1 | ? | 15% | ? | ? | ? | 9.5µM*
Cc1cccc(NC(=O)Nc2ccncc2)c1 | ? | 7% | ? | 12% | 17% | 17µM*
CCc1cc(=O)oc2cc(C)cc(OCC(=O)NCCCN3CCOCC3)c12 | 23% | 3% | . | 1% | 8% | 1%
COC(=O)CN1C(=O)CSc2ccc(S(=O)(=O)N3CCOCC3)cc21 | . | . | . | . | . | 0%
OCCCNc1c2c(nc3cc(-c4ccc(Cl)cc4)nn13)CCC2 | -13% | 5% | . | 0% | 0% | 12µM*
CCOc1ccccc1NC(=O)Cn1c(=O)n(Cc2nc(C)no2)c(=O)c2ccccc21 | . | . | . | . | . | 0%
CSc1nn(Cc2ccccc2C)c(NC(C)=O)c1S(=O)(=O)c1ccc(C)cc1 | . | . | . | . | . | 2%
Cc1cccc(NC(=O)c2cc([N+](=O)[O-])ccc2NCC2CCCO2)n1 (stereo not drawn) | 15µM* | -16% | -21% | -2% | -9% | -2%
